# Data as given in PubChem BioAssay AID1259415 (National Center for Advancing Translational Sciences (NCATS), 2018).
# “And” between values parts separate entries of the source, which are not always exact repeats. Equal values may be shown once. Hit rate of the full screen: of about 410,000 compounds, about 18,000 (4.4%) were called active. Roughly 7% stayed inconclusive and do not appear here. Rule as the data show it: active = activity change below about -60%; inconclusive = no clear call, values can overlap the other calls; inactive = above about -39%. The list comes from a sample in which actives are over-represented; it also holds similar structures and randomly drawn compounds.
# Test: qHTS Assay for inhibitors of the human cytomegalovirus (HCMV)
# Conditions: HFF cells, HCMV-luciferase reporter, 72 h; at 57.5 µM; active compounds read low
# How it was run: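 Screen run at 2 compound doses on HFFs infected with reporter HCMV, MOI 1 PFU/cell. Luciferase activity from cell lysates at 72 h post infection gave inhibition relative to buffer-only and Salinomycin wells.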
# % is scaled to controls: 0 for no effect and ±100 for the full control effect.
row,Compound,"activity change, negative = inhibition"
1,Cc1ccc(C(O)c2nnc(Nc3cccc(Oc4ccccc4)c3)s2)cc1 (stereo unspecified),-5.85% (inactive)
2,C=CCOC(=O)C1=C[C@@H](c2ccccc2)C[C@@H](OCc2ccc(CO)cc2)O1,-2.26% (inactive)
3,Cc1ccc2onc(CC(=O)N3CCN(c4ccc(Cl)cc4)CC3)c2c1,-15.9% (inactive)
4,COc1ccc(N(Cc2ccc(N(C)C)cc2)C(=O)c2ccc(S(C)(=O)=O)cc2)cc1,6.32% (inactive)
5,CN(C)CCCN(C(=O)c1ccc(S(=O)(=O)N2CCCCCC2)cc1)c1nc2ccc(Br)cc2s1,-66.2% (active)
6,CCc1ccccc1N1CC(c2nc3ccccc3n2CCCCOc2ccccc2)CC1=O (stereo unspecified),-4.32% (inactive)
7,COc1ccc(-c2nc3ccccc3o2)cc1NC(=O)c1cc([N+](=O)[O-])ccc1N1CCOCC1,17.1% (inactive)
8,CCCCC(O)(CCCC)C(=O)NN(C(=O)CCl)c1ccccc1,-94.6% (active)
9,CC(C)c1nc(SCC(=O)Nc2cccc(C(=O)O)c2)c2c3c(sc2n1)CCCC3,-5.06% (inactive)
10,NC(=O)C1CCN(C(=O)c2cccc(NC(=O)c3nsc4ccccc34)c2)CC1,40.7% (inactive)
11,Cc1cc(C)c(C)c(S(=O)(=O)N[C@@H](C)C(=O)OC(C)C(=O)NC(N)=O)c1C (stereo partly specified),-14.5% (inactive)
12,O=[N+]([O-])c1ccc(NCCCO)c(C(F)(F)F)c1,-8.02% (inactive)
13,COc1cncc(-c2cnc3sc(NCCc4ccccn4)nn23)c1,-64.8% (active)
14,Cc1ccc(Cn2c(C)c3cnn(CC(=O)NCc4ccccc4)c(=O)c3c2C)cc1,-4.95% (inactive)
15,Cn1c(C(=O)Nc2cccc(C(F)(F)F)c2)cc2c(=O)n3ccccc3nc21,63.8% (inactive)
16,CCOC(=O)c1c(C)oc2nc(C)nc(N(CC(C)C)CC(C)C)c12,-31.4% (inactive)
17,CCOc1ccccc1NC(=O)C1=C(C)Nc2ncnn2C1c1ccc(NC(C)=O)cc1 (stereo unspecified),4.88% (inactive)
18,CC(NC(=O)CCc1cn(Cc2ccccc2Cl)c2ccccc12)c1ccccc1 (stereo unspecified),-11.3% (inactive)
19,CCN(CC)CCNC(=O)CN1N=C(c2ccc(OC)cc2)CCC1=O,29.3% (inactive)
20,Cc1ccc(-n2c(=O)c3cccnc3n2CC(=O)NCc2ccc(F)cc2)cc1C,-0.36% (inactive)
21,Cc1ccccc1NC(=O)Cn1c(=O)n(CCc2ccccc2)c(=O)c2ccccc21,24.5% (inactive)
22,COc1ccc(C)cc1Nc1nc2ccccc2c2nnc(C)n12,18.4% (inactive)
23,CCOC(=O)c1c(C)n(S(=O)(=O)c2ccc(C)cc2C)c2ccc(NS(=O)(=O)c3ccc(C)cc3C)cc12,37% (inactive)
24,COc1ccc(NC(=O)COCc2cc(-c3ccco3)on2)cc1,10.4% (inactive)
25,CC(O)(c1cccc(F)c1)c1nc(-c2ccc3c(c2)OCO3)cs1 (stereo unspecified),-11.8% (inactive)
26,Cc1ccc(Nc2nnc(-c3ccc(C)c(S(=O)(=O)N4CCCCC4)c3)c3ccccc23)cc1,-7.76% (inactive)

row,Compound,"activity change, negative = inhibition"
1,CCOc1ccc(N(CC)C(=O)C2CCN(S(=O)(=O)c3cccc4nonc34)CC2)cc1,-9.41% (inactive)
2,O=C(CNS(=O)(=O)c1ccc2ccccc2c1)Nc1ccc(F)c(F)c1F,0% (inactive)
3,COc1ccc(S(=O)(=O)N2CC3ON=C(c4c(F)cccc4Cl)C3C2)cc1OC (stereo unspecified),-7.48% (inactive)
4,COC(=O)c1c(C)[nH]c(C(=O)/C=C/c2ccc(Cl)cc2)c1C,-85.4% (active)
5,CC(=O)N1CCCc2cc(S(=O)(=O)N3CCCC(C(=O)N4CCN(c5cccc(Cl)c5)CC4)C3)ccc21 (stereo unspecified),-72.9% (active) and -95.8% (active)
6,CC(=O)Nc1ccc(Nc2c3ccccc3nc3ccccc23)cc1,-99.6% (active)
7,CCOC(=O)c1c(NC(=O)/C(C#N)=C/c2ccccc2)sc2c1CCC2,2.23% (inactive)
8,Cc1cccc(NC(=O)c2nnn(CC(=O)Nc3ccc(C(C)C)cc3)c2N)c1C,3.95% (inactive)
9,CCCCc1nn2c(=O)cc(COC(=O)c3cccc(NC(=O)COc4ccccc4)c3)nc2s1,31.4% (inactive)
10,COC(=O)c1ccc(NC(=O)c2cc(S(=O)(=O)N3CCC(C)CC3)cn2C)cc1,-7.89% (inactive)
11,COc1ccc(C(=O)NC2CCCc3c2cnn3-c2cccc(C)c2C)c(OC)n1 (stereo unspecified),-87% (active)
12,COc1ccc(NC(=O)Cn2cc(C(=O)c3ccncc3)c(=O)c3cc(C)ccc32)cc1Cl,-8.82% (inactive)
13,COc1ccc(CCNc2ncnc3onc(-c4ccc(Cl)cc4)c23)c(OC)c1,0.256% (inactive)
14,COc1ccccc1C(=O)Nc1c(C(=O)N(C)Cc2ccccc2)sc2nc(C)c(Cl)c(C)c12,-19.6% (inactive)
15,Cc1ccc2nc(/C(C#N)=C/c3ccccc3F)[nH]c2c1,206% (inactive)
16,CCOC(=O)c1oc2c(CN3CCN(C)CC3)c(O)ccc2c(=O)c1-c1ccc(Br)cc1,-37.4% (inactive)
17,Cc1c(-c2nc(-c3ccc4c(c3)OCO4)no2)nnn1-c1ccc(Br)cc1F,-0.877% (inactive)
18,COc1ccc(NC(=O)c2sc3nc[nH]c(=O)c3c2C)cc1,52.3% (inactive)
19,Cc1ccc(CN2CCCn3nc(C(=O)NCc4ccccc4Cl)cc3C2=O)cc1,-16.2% (inactive)
20,CCc1cc2c(SCC(=O)Nc3ncc(Cl)c(C)c3Cl)ncnc2s1,-15.5% (inactive)
21,CCCOc1ccccc1C1CC(=O)Nc2cc3c(cc21)OCO3 (stereo unspecified),-61.8% (active)
22,CC(Sc1cccc[n+]1[O-])C(=O)Nc1cccc(S(=O)(=O)N2CCOCC2)c1 (stereo unspecified),28.7% (inactive)
23,CCOc1ccc(NC(=O)C(=O)NCCc2csc3nc(-c4ccccc4F)nn23)cc1,18.8% (inactive)
24,O=C(CC1C(=O)N(c2ccccc2)C(=O)N1CCc1cccs1)Nc1ccc(F)cc1 (stereo unspecified),-11.5% (inactive)
25,COc1ccc(Cn2c(=O)sc3ccccc32)cc1OC,-99.8% (active)
